SMILES strings stand for the structures. Values without a mark were called inactive. For some assays here: Measured potencies and affinities stand elsewhere. Active and inactive are the calls of the source. Unless noted, the rule behind the calls is not given here.

Experiment [1] is described as follows: antimalarial activity against Dd2 strain (AID 2302;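 active = growth inhibition above 50% at the single 2 µM test dose, taken to imply half-maximal potency below 2 µM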;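 note: 0% = DMSO untreated growth and 100% = chloroquine plus artemisinin killed control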). Conditions: P. falciparum Dd2 in RBCs, LDH growth readout, 72 h; at 2 µM; stronger effect = higher value.
Experiment [2] in a line: human hepatoma cell viability loss – ATP luminescence, cytotoxicity control for P. falciparum antimalarial project, primary screen (AID 2303;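 active = inhibition above 50%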;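 note: 0% = DMSO wells and 100% = digitonin-killed cells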). Conditions: HepG2 viability, 24-48 h, at 10 µM, stronger effect = higher value.
Experiment [3] concerns the target L-lactate dehydrogenase (Plasmodium falciparum (isolate CDC / Honduras)) (UniProt Q27743). Kind of experiment: PfLDH activity inhibition – cell lysate, 3D7 strain, counter-screen for P. falciparum growth inhibition project (AID 2304).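 Note: 0% = vehicle and 100% = reference inhibitor.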 Conditions: P. falciparum 3D7 crude extract, LDH APAD/NBT absorbance; at 2 µM; stronger effect = higher value.
Experiment [4] can be described thus: inhibition of 3D7 malaria parasite growth – strain 3D7 (AID 2306).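 Note: 0% = DMSO wells and 100% = chloroquine plus artemisinin control wells.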 The conditions noted are these: P. falciparum 3D7 erythrocytic growth, LDH absorbance, 72 h; at 2 µM; stronger effect = higher value.
Experiment [5] deals with Calcium-dependent protein kinase 1 (Plasmodium falciparum (isolate 3D7)) (UniProt P62344). Kind of experiment: PfCDPK1 kinase inhibitors, biochemical, TCAMS library (AID 1159585; cut-off not given, nearly all actives have IC50 up to about 0.98 µM;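 note: inhibitors leave more ATP so luminescence rises with inhibition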). The conditions noted are these: recombinant PfCDPK1, Kinase-Glo ATP depletion luminescence.
Sequence of Calcium-dependent protein kinase 1 (Plasmodium falciparum (isolate 3D7)) (P62344 whole entry, looked up): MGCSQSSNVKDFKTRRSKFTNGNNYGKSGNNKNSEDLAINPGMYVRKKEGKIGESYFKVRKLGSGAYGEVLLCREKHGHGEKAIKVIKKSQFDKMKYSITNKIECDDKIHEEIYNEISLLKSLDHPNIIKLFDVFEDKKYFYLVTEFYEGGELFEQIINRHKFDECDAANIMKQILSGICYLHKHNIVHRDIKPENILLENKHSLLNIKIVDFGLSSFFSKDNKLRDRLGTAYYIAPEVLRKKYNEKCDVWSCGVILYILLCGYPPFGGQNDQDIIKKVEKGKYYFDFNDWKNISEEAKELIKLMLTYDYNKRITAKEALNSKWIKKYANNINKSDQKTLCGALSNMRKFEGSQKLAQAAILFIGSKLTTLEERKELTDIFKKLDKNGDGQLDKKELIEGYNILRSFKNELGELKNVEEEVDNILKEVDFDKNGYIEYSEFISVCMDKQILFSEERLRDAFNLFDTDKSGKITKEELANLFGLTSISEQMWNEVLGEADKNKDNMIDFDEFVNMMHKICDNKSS
The target of experiment [6] is Plasmodium falciparum protein kinase 6 (PK6, PF3D7_1337100) (UniProt Q8IDW1). Briefly: PfPK6 kinase inhibitors, biochemical, TCAMS library (AID 1159586). Conditions: recombinant PfPK6, Kinase-Glo ATP depletion luminescence.
Sequence of Plasmodium falciparum protein kinase 6 (PK6, PF3D7_1337100) (Q8IDW1 1-305): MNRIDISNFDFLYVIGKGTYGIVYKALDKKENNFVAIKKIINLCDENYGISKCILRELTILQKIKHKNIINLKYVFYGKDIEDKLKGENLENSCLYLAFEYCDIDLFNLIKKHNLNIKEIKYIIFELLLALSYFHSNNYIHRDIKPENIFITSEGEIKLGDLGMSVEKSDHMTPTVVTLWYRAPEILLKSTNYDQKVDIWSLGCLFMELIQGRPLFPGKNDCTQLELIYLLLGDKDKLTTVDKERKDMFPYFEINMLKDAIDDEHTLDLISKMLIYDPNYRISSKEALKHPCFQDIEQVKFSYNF
The target in experiment [7] is Protein kinase 7 (PK7), Plasmodium falciparum 3D7 (PF3D7_0213400) (UniProt Q7YTF7). Kind of experiment: inhibition of Plasmodium PK7 catalytic activity – biochemical, TCAMS antimalarial set, Kinase-Glo luminescence (AID 1159587). The conditions noted are these: recombinant PfPK7, Kinase-Glo ATP depletion luminescence.
Sequence of Protein kinase 7 (PK7), Plasmodium falciparum 3D7 (PF3D7_0213400) (Q7YTF7 1-343): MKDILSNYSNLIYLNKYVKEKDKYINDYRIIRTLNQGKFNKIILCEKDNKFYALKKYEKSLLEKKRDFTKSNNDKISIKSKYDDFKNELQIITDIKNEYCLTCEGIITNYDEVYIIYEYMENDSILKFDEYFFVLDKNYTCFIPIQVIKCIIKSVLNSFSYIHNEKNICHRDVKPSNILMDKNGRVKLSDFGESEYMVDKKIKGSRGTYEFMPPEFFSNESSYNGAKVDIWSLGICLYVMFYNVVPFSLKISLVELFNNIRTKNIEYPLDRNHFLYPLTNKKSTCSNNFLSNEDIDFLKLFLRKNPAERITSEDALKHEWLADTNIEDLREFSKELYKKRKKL
In experiment [8] the target is Calcium-dependent protein kinase 4 (Plasmodium falciparum (isolate 3D7)) (UniProt Q8IBS5). Kind of experiment: PfCDPK4 kinase inhibitors, biochemical, TCAMS library (AID 1159588; cut-off not given, nearly all actives have IC50 up to about 0.91 µM). The conditions noted are these: recombinant PfCDPK4, Kinase-Glo ATP depletion luminescence.
Sequence of Calcium-dependent protein kinase 4 (Plasmodium falciparum (isolate 3D7)) (Q8IBS5 whole entry, looked up): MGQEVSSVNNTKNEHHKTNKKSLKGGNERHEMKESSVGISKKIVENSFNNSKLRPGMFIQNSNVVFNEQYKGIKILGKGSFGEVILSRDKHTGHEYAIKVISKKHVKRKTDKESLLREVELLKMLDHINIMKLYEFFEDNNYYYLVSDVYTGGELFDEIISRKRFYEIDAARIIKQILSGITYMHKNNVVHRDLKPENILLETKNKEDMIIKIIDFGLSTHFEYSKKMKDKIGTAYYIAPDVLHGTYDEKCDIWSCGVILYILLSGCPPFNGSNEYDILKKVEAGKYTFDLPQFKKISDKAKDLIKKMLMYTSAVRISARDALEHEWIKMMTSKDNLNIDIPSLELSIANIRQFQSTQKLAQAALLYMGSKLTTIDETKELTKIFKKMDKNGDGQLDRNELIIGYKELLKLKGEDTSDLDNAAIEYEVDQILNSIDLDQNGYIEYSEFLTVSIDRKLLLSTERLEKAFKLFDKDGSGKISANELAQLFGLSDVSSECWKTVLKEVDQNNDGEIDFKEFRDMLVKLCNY

Sequence of L-lactate dehydrogenase (Plasmodium falciparum (isolate CDC / Honduras)) (Q27743 whole entry, looked up): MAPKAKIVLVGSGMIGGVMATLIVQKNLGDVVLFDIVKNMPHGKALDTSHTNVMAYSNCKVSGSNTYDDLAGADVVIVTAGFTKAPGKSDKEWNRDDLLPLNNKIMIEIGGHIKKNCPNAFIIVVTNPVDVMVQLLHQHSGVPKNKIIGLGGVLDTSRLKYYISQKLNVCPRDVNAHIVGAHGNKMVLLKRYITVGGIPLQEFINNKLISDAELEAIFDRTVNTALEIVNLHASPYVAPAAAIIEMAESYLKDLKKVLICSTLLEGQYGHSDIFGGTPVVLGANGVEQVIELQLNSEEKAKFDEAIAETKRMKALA

In the case of `Cc1ccc(CNC(=O)c2cnc(N3CCN(c4ccncc4)CC3)c(Cl)c2)cc1`, the growth inhibition is 6% in experiment [1] and 92% (active) in experiment [4]. The inhibition in experiment [2] is 27%; in experiment [3] it was -3%. Also, the outcome in experiment [5], in experiment [6], in experiment [7] and in experiment [8] was inactive.

Take `COc1ccc2nccc([C@@H](O)CN3CCC(NCc4cc5cc(OC(F)(F)F)ccc5[nH]4)CC3)c2c1`: the growth inhibition is 82% (active) in experiment [1] and 100% (active) in experiment [4]. Moreover, the values for the inhibition in experiment [2] and in experiment [3] were 49% and 2%, respectively. Moreover, the result in experiment [5], in experiment [6], in experiment [7] and in experiment [8] was inactive.

Regarding `COc1ccc(CNC2Cc3ccccc3C2)cc1-c1ccc(S(=O)(=O)NCc2cccnc2)s1`, the results for the growth inhibition in experiment [1] and in experiment [4] were 18% and 91% (active), respectively. In addition, the values for the inhibition in experiment [2] and in experiment [3] were 49% and 3%, respectively. Also, the result in experiment [5], in experiment [6], in experiment [7] and in experiment [8] was inactive.

Consider `Cc1cc(C2NC(=O)c3ccccc3N2)c(C)n1-c1ccc2c(c1)OCO2` (configuration not stated), for which the growth inhibition in experiment [1] was 85% (active); in experiment [4], 86% (active). Moreover, the values for the inhibition in experiment [2] and in experiment [3] were 13% and -1%, respectively. Moreover, the outcome in experiment [5], in experiment [6], in experiment [7] and in experiment [8] was inactive.

As to `N#Cc1ccc(CN2CCC(Oc3ccc(NC(=O)c4ccccc4)cc3Cl)CC2)cc1`, the growth inhibition in experiment [1] was 65% (active); in experiment [4], 84% (active). For the same compound, the inhibition in experiment [2] was 21%; in experiment [3], 1%. The result in experiment [5], in experiment [6], in experiment [7] and in experiment [8] was inactive.

For the compound `Oc1c(Cl)cc(-c2ccccc2)cc1CNC1CCCCC1`, the growth inhibition is 95% (active) in experiment [1] and 97% (active) in experiment [4]. The inhibition is 5% in experiment [2] and -5% in experiment [3]. Also, the outcome in experiment [5], in experiment [6], in experiment [7] and in experiment [8] was inactive.

Regarding `O=C(CSc1nccn1C1CCCCC1)Nc1cc(C(F)(F)F)ccc1Cl`, the growth inhibition is 95% (active) in experiment [1] and 96% (active) in experiment [4]. For the same compound, the inhibition is 2% in experiment [2] and -1% in experiment [3]. Also, the result in experiment [5], in experiment [6], in experiment [7] and in experiment [8] was inactive.

For the compound `O=C(NCCCCN1CCC(c2c[nH]c3ccccc23)CC1)c1ccc(-c2ccc(C(F)(F)F)cc2)cc1`, the growth inhibition in experiment [1] was 22%; in experiment [4], 98% (active). In addition, the results for the inhibition in experiment [2] and in experiment [3] were 34% and -1%, respectively. Also, the result in experiment [5], in experiment [6], in experiment [7] and in experiment [8] was inactive.

On to `CCOC(=O)c1ccc(NC(=O)NNC(=O)c2ccc(CCN3CCC(c4nc(COCC(F)(F)F)c(-c5ccc(F)cc5)o4)CC3)cc2)cc1`, for which the values for the growth inhibition in experiment [1] and in experiment [4] were 67% (active) and 103% (active), respectively. Also, the inhibition in experiment [2] is 10%; in experiment [3], 0%. The result in experiment [5], in experiment [6], in experiment [7] and in experiment [8] was inactive.

For `Cc1cc(N[C@@H](C)C(=O)Nc2ccccc2)nc(NCCc2ccc(F)cc2)n1`, the values for the growth inhibition in experiment [1] and in experiment [4] were 43% and 100% (active), respectively. Further, the inhibition was 33% in experiment [2] and -2% in experiment [3]. Besides, the outcome in experiment [5], in experiment [6], in experiment [7] and in experiment [8] was inactive.

With `CC(C)c1sc(N2CCCCC2)nc1C(=O)Nc1ccc(F)cc1C(F)(F)F`, the growth inhibition in experiment [1] is 98% (active); in experiment [4], 100% (active). For the same compound, the inhibition is -1% in experiment [2] and 0% in experiment [3]. Moreover, the outcome in experiment [5], in experiment [6], in experiment [7] and in experiment [8] was inactive.

For the compound `COc1ccc2nccc([C@@H](O)CN3CCC(NC(=O)c4ccc5nc(-n6cccc6)sc5c4)CC3)c2c1`, the results for the growth inhibition in experiment [1] and in experiment [4] were 40% and 90% (active), respectively. Moreover, the inhibition in experiment [2] was 26%; in experiment [3], -2%. Further, the outcome in experiment [5], in experiment [6], in experiment [7] and in experiment [8] was inactive.

`NC(=O)C1Cc2ccccc2CN1CC(=O)Nc1ccccc1Sc1ccccc1` (configuration not stated): the results for the growth inhibition in experiment [1] and in experiment [4] were 99% (active) and 100% (active), respectively. Besides, the inhibition in experiment [2] was 5%; in experiment [3] it was 3%. The result in experiment [5], in experiment [6], in experiment [7] and in experiment [8] was inactive.

As to `CCOC(=O)c1sc(C(C)Nc2ccccc2)nc1-c1ccccc1` (configuration not stated), the growth inhibition is 91% (active) in experiment [1] and 95% (active) in experiment [4]. Moreover, the inhibition in experiment [2] is -8%; in experiment [3], 5%. For the same compound, the result in experiment [5], in experiment [6], in experiment [7] and in experiment [8] was inactive.

Take `CN1CCC(N2CCN(Cc3cccc(-c4ccc(-c5nc6ccc(C(F)(F)F)cc6[nH]5)cc4)c3)CC2)CC1`: the growth inhibition in experiment [1] is 91% (active); in experiment [4], 101% (active). The inhibition in experiment [2] is 100% (active); in experiment [3], 4%. Further, the result in experiment [5], in experiment [6], in experiment [7] and in experiment [8] was inactive.

Consider `COc1cc(-c2cc3cc(Cl)c(Cl)cc3[nH]2)ccc1C(=O)NC1CCN(Cc2ccccc2)CC1`, for which the growth inhibition in experiment [1] was 101% (active); in experiment [4], 102% (active). Besides, the inhibition in experiment [2] is 12%; in experiment [3], -3%. Moreover, the outcome in experiment [5], in experiment [6], in experiment [7] and in experiment [8] was inactive.

As for `CC(C)(CN1CCCC1)CN(Cc1ccc(-c2ccc(C(F)(F)F)cc2)cc1)C(=O)Cn1c(CCc2cccc(F)c2F)nc(=O)c2ccccc21`, the growth inhibition in experiment [1] was 64% (active); in experiment [4] it was 97% (active). In addition, the inhibition in experiment [2] was 57% (active); in experiment [3], -3%. The outcome in experiment [5], in experiment [6], in experiment [7] and in experiment [8] was inactive.

As for `Cc1ccc2nc(C)n(C3CCN(C(=O)C4(c5ccccc5)CC4)CC3)c2c1`, the growth inhibition in experiment [1] was 83% (active); in experiment [4], 100% (active). Besides, the results for the inhibition in experiment [2] and in experiment [3] were 8% and 7%, respectively. In addition, the result in experiment [5], in experiment [6], in experiment [7] and in experiment [8] was inactive.

With `Cc1cccc2[nH]c(-c3ccc(-c4cccc(CN5CCC(C(N)=O)CC5)c4)s3)nc12`, the figures for the growth inhibition in experiment [1] and in experiment [4] were 16% and 86% (active), respectively. Moreover, the inhibition in experiment [2] was 1%; in experiment [3] it was 4%. Also, the outcome in experiment [5], in experiment [6], in experiment [7] and in experiment [8] was inactive.
